These results are taken from PubChem BioAssay (NCATS).

Test [1] deals with Cytochrome P450 2C9 (Homo sapiens) (UniProt P11712). The test can be described thus: Cytochrome P450 family 2 subfamily C member 9 (CYP2C9) small molecule antagonists: luciferase biochemical (cell-free) qHTS assay (AID 1645842). For activity change, negative = inhibition: % is set by controls: 0 for no effect and ±100 for the full control effect. Note: nearly all actives have a fitted effect of over 55% in size. Note: potency is the fitted concentration of half-maximal effect. Put shortly: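 P450-Glo CYP2C9 system: proluciferin substrate with enzyme in mix containing 0.4% BSA, 10 min at room temperature, then NADPH regeneration solution added and incubated 1 h at 37C. Detection reagent stopped reaction; luminescence read after 20 min as RLU.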
Chain of Cytochrome P450 2C9 (Homo sapiens) (P11712 whole entry, looked up): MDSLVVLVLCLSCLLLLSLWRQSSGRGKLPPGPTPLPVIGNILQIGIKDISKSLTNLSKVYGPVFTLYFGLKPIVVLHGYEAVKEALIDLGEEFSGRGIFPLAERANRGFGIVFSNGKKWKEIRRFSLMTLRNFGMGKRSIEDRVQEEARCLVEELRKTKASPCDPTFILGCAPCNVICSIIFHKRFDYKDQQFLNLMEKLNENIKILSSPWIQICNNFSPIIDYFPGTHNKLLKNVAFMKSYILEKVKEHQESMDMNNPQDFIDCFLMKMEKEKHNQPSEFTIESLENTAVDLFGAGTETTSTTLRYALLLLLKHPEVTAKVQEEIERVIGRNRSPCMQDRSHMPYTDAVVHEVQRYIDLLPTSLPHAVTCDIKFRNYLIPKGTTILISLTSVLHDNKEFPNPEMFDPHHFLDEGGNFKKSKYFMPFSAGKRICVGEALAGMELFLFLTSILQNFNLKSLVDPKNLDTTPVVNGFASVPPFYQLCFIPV
(In general: In qHTS, concentration-response curves come from the screen itself.)

Test [2] in a line: Confirmatory qHTS to identify inhibitors of SARS-CoV-2 cell entry (AID 1645844; calls by dose curve; note: potency is the fitted concentration of half-maximal effect; nearly all actives have a fitted effect of over 45% in size). Put shortly: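 Luminescence entry read-out after 48 h: spike-pseudotyped MLV particles (Wuhan-Hu-1, 19-aa C-terminal truncation) added to compound-pretreated (1 h) HEK293-ACE2 cells; Data were normalised to bald PP and spike PP wells.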
Test [3] can be described thus: Cytotoxicity counterscreen for inhibitors of SARS-CoV-2 cell entry (AID 1645845; calls by dose curve; note: nearly all actives have a fitted effect of over 50% in size). Put shortly:
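ATP-content luminescence (ATPLite 1step, 15 min RT) read after 48 h compound exposure of Expi293F cells stably expressing human ACE2; normalized to cells-only wells and media-only wells.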

The nature of test [4]: VSVG counterscreen qHTS to identify inhibitors of SARS-CoV-2 cell entry (AID 1645847; calls by dose curve; note: potency is the fitted concentration of half-maximal effect; nearly all actives have a fitted effect of over 65% in size). Put shortly: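 HEK293-ACE2 cells (Expi293F, human ACE2) pretreated 1 h with compound, then infected with MLV-based VSV-G pseudotyped particles for 48 h at 37 C; luciferase luminescence normalized to VSV-G PP and bald PP wells.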
Background: Counterscreens check selectivity or assay interference.

For test [5], the target named is Cytochrome P450 3A4 (Homo sapiens) (UniProt P08684). The experiment in a line: Cytochrome P450 family 3 subfamily A member 4 (CYP3A4) small molecule antagonists: luciferase qHTS assay (AID 1645841). Note: nearly all actives have a fitted effect of over 45% in size. Note: potency is the fitted concentration of half-maximal effect. The method, boiled down: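 Luminescent CYP3A4 activity readout: compounds plus enzyme-substrate mix 10 min at room temperature, reaction started with NADPH regenerating system for 1 h, stopped with detection reagent, read after 20 min. Ketoconazole served as control.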
Chain of Cytochrome P450 3A4 (Homo sapiens) (P08684 whole entry, looked up): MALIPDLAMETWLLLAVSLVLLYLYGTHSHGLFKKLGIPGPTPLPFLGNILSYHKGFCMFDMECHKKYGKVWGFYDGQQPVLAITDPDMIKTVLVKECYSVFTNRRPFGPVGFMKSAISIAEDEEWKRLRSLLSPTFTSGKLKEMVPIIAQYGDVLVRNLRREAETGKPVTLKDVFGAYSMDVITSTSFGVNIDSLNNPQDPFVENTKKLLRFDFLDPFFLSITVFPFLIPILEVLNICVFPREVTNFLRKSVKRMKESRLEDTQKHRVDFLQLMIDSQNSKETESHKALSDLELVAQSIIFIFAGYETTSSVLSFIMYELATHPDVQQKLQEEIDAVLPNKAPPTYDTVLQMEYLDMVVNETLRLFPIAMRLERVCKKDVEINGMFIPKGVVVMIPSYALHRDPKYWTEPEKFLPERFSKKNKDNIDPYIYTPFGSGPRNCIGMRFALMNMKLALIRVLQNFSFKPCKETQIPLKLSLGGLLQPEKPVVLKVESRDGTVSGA

Test [6] can be described thus: Primary qHTS for inhibitors of nuclear receptor binding SET domain protein 2 (NSD2) in an isogenic RCH-ACV NSD2 p.E1099K mutant (9B) (AID 1645876; active = well fitted curve in the direction sought with a large enough effect; an effect the other way counts as inactive or inconclusive; note: nearly all actives have a fitted effect of over 70% in size; note: potency is the fitted concentration of half-maximal effect).
Test [7] in a line: Primary qHTS to identify inhibitors of SARS-CoV-2 cell entry (AID 1645846; calls by dose curve; note: nearly all actives have a fitted effect of over 45% in size; note: potency is the fitted concentration of half-maximal effect). Particulars: activity change, negative = inhibition: at 57.1 µM (top of the series) unless noted. Put shortly:
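HEK293 cells stably expressing human ACE2, pre-treated 1 h with compound, then infected with MLV particles pseudotyped with Wuhan-Hu-1 spike (C-terminal 19-aa truncation). Luciferase luminescence after 48 h at 37 °C, normalised to spike PP and bald PP.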

Test [8] has as its target N-terminal Xaa-Pro-Lys N-methyltransferase 1 (Homo sapiens) (UniProt Q9BV86). The test can be described thus: Confirmatory qHTS for Inhibitors of N-terminal methyltransferase 1 (NTMT1): MTaseGlo Assay (AID 1645874; active = well fitted curve in the direction sought with a large enough effect; an effect the other way counts as inactive or inconclusive; note: potency is the fitted concentration of half-maximal effect; nearly all actives have a fitted effect of over 65% in size). Put shortly:
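Inhibition was derived from luminescence after SAH-to-ATP conversion, scaled between no-enzyme and DMSO wells, then fitted by 4-parameter Hill. Conditions: 125 nM NTMT1, 100 uM SAM, 1 uM SPKRIA, 30 min RT.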

Test [9] can be described thus: Primary qHTS for inhibitors of nuclear receptor binding SET domain protein 2 (NSD2) in an RCH-ACV wild type WT cells (2C) (AID 1645877; active = well fitted curve in the direction sought with a large enough effect; an effect the other way counts as inactive or inconclusive; note: nearly all actives have a fitted effect of over 70% in size; note: potency is the fitted concentration of half-maximal effect).
For test [10], the target named is Rap guanine nucleotide exchange factor 3 (Homo sapiens) (UniProt O95398). The experiment in a line: Confirmatory qHTS for agonist of cAMP-regulated guanine nucleotide exchange factor 3 (EPAC1) (AID 1645881; active = well fitted curve in the direction sought with a large enough effect; an effect the other way counts as inactive or inconclusive;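 note: EPAC1 catalysed release of BODIPY-GDP from Rap1B seen as fluorescence loss; 100% = effect of cAMP agonist control; nearly all actives have a fitted effect of over 75% in size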).
Chain of Rap guanine nucleotide exchange factor 3 (Homo sapiens) (O95398 whole entry, looked up): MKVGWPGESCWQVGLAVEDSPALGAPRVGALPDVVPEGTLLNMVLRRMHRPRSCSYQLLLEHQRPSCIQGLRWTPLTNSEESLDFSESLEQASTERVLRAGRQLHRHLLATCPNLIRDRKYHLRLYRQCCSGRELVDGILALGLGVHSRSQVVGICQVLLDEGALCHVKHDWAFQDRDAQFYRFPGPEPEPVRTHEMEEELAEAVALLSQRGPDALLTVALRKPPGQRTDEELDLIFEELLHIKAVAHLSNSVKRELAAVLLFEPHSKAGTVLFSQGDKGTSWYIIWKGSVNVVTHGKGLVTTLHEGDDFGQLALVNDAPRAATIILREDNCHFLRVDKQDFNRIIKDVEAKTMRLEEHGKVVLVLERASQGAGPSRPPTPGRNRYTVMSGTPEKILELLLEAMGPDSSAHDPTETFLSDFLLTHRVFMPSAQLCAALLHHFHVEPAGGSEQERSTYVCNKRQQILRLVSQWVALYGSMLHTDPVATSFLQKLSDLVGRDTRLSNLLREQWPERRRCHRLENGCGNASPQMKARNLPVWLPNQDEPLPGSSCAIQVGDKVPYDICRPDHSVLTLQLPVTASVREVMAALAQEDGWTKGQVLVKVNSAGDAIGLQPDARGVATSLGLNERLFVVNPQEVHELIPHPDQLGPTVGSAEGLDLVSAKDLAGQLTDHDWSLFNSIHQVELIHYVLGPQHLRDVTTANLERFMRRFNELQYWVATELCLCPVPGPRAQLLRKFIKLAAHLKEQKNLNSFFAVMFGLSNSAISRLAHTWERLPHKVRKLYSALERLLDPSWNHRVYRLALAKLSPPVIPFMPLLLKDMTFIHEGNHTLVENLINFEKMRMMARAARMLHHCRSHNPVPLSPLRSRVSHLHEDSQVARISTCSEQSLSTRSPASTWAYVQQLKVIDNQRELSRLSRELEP
The target of test [11] is Rap guanine nucleotide exchange factor 4 (Homo sapiens) (UniProt Q8WZA2). The experiment in a line: Confirmatory qHTS for antagonist of cAMP-regulated guanine nucleotide exchange factor 4 (EPAC2) (AID 1645885; active = well fitted curve in the direction sought with a large enough effect; an effect the other way counts as inactive or inconclusive; note: % is set by controls: 0 for no effect and ±100 for the full control effect; nearly all actives have a fitted effect of over 25% in size).
Chain of Rap guanine nucleotide exchange factor 4 (Homo sapiens) (Q8WZA2 whole entry, looked up): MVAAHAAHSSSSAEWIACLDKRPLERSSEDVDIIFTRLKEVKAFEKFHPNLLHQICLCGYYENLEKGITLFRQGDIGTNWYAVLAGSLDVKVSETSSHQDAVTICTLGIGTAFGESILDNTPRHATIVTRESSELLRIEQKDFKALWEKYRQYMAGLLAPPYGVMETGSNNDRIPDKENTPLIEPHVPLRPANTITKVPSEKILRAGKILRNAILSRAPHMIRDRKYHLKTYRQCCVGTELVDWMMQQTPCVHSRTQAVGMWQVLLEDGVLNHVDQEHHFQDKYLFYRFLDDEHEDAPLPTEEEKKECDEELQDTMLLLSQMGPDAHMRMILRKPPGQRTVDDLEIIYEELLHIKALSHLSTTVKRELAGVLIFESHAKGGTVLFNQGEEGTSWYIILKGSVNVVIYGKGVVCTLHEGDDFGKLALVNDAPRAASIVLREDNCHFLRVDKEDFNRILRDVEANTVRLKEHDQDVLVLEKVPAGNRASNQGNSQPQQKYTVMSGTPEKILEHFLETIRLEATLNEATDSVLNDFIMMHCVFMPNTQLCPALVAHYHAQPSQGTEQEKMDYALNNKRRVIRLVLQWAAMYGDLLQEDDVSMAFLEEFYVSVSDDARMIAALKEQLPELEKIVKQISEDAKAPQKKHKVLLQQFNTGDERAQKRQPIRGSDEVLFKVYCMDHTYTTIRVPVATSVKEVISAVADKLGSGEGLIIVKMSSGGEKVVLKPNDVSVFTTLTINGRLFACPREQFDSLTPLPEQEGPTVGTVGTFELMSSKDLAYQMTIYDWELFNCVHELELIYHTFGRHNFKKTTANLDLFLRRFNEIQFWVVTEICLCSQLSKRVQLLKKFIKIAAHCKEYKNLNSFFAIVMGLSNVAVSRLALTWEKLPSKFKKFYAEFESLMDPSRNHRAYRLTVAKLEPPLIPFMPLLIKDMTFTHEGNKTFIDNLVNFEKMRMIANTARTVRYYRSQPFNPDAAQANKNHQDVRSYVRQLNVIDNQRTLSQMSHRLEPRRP
The target of the next test is Papain (Carica papaya) (UniProt P00784). The experiment in a line: Primary qHTS assay for inhibitors of the protease papain (AID 1645873; active = well fitted curve in the direction sought with a large enough effect; an effect the other way counts as inactive or inconclusive;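 note: papain turnover of Z-FR-AMC read as the AMC fluorescence gain over 10 min; % is set by controls: 0 for no effect and ±100 for the full control effect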).
Chain of Papain (Carica papaya) (P00784 whole entry, looked up): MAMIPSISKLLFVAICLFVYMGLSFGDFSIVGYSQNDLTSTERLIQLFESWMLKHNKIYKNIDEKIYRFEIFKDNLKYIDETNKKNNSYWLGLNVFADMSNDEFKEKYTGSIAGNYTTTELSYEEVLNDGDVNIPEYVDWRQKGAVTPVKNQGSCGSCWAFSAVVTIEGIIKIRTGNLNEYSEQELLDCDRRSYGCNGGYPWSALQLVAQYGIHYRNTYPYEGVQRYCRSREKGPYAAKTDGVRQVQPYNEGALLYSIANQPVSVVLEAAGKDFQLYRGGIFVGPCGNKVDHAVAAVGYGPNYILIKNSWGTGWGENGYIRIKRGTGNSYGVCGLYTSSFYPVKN

Inconclusive results are not listed. The source made the active and inactive calls. Unless noted, calls come from the whole dose curve; as a rule, active = well fitted curve in the direction sought with a large enough effect in the repeat runs; inconclusive = weak or mixed curves; inactive = no such curve, though single readings can be large; an effect the other way counts as inactive or inconclusive.

Chain of N-terminal Xaa-Pro-Lys N-methyltransferase 1 (Homo sapiens) (Q9BV86 whole entry, looked up): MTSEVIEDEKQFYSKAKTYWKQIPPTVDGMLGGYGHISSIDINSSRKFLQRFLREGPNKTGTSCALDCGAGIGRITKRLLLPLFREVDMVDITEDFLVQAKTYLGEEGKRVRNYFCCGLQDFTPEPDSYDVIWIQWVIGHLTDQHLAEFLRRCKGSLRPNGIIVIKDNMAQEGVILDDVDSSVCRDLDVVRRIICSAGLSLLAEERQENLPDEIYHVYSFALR

`C=CC[C@]1(O)CC[C@H]2[C@@H]3CCC4=CC(=O)CCC4=C3C=C[C@@]21C`: the Potency was 11 µM (active) in test [1], 15.2 µM (active) in test [2] and 17.1 µM (active) in test [4]. Also, the Potency result in test [3] is “inactive”.

As for `CCC1(CC)C(=O)NC(=O)NC1=O`, the Potency result in test [5] and in test [1] was “inactive” in each case.

Consider `CCOP(=S)(OCC)O/N=C(\C#N)c1ccccc1`, for which, in test [1], the Potency was 2.19 µM (active).

On to `C[C@]12C=CC(=O)C=C1CC[C@@H]1[C@@H]2CC[C@@]2(C)[C@H]1CC[C@]2(C)O`, for which the Potency result in test [5] and in [1] was “inactive” in each case. For the same molecule, the Potency in test [6] is 23.7 µM (active).

As to `Sc1ccccc1Cl`, the Potency result in test [1] is “inactive”.

For `CN1CCc2cc(Cl)c(O)cc2[C@H]2c3ccccc3CC[C@@H]21`, the Potency result in test [1] is “inactive”.

For `CC[C@H]1C[C@@H]2C[C@H]3c4[nH]c5ccc(OC)cc5c4CCN(C2)[C@@H]13`, the Potency entry in [1] is “inactive”.

Regarding `Cc1ccc([N+](=O)[O-])[c]2c1[O][Hg]2`, the Potency in [5] was 0.977 µM (active); in test [1], 0.436 µM (active); in test [7], 5.62 µM (active); in test [8], 0.728 µM (active); in test [6] it was 0.0841 µM (active).

`C#C[C@]1(O)C=C[C@H]2[C@@H]3CCC4=CC(=O)CC[C@@H]4[C@H]3CC[C@@]21CC`: in [1], the Potency is 2.75 µM (active). Besides, in test [3], the Potency result is “inactive”. Moreover, the activity change, negative = inhibition in test [7] is -10.9%.

Consider `c1ccc2c(c1)Sc1ccccc1N2CC1CN2CCC1CC2` (centres undefined), for which, in [1], the Potency entry is “inactive”. The figures for the Potency in test [2] and in test [4] were 4.82 µM (active) and 0.383 µM (active), respectively.

On to `CC(Cc1ccccc1)NCCCCl` (centres undefined), for which the Potency entry in test [1] and in test [3] was “inactive” in each case.

In the case of `CNC(=O)NC(O)C(Cl)(Cl)Cl` (centres undefined), the Potency result in [1] is “inactive”.

Regarding `CN1CCC(N(Cc2ccccc2)c2ccccc2)CC1`, in [1], the Potency result is “inactive”.

With `ClCCCN1CCN(c2cccc(Cl)c2)CC1`, the Potency result in [5] and in test [6] was “inactive” in each case.

On to `CN(C)CCc1c[nH]c2ccccc12`, for which the Potency result in test [5], in test [1], in test [6] and in test [9] was “inactive” each time.

For `COc1cc(C[C@@H](C)N)c(OC)cc1Br`, in test [1], the Potency result is “inactive”.

For the molecule `Cc1c(Cl)c(=O)oc2cc(OP(=O)(OCCCl)OCCCl)ccc12`, in test [1], the Potency is 1.23 µM (active). The Potency entry in test [3] was “inactive”.

In the case of `COc1cc(CC(C)N)cc2c1OCO2` (centres undefined), the Potency entry in test [1] was “inactive”.

Take `COP(=S)(OC)Oc1ccc(Sc2ccc(OP(=S)(OC)OC)cc2)cc1`: the Potency is 7.76 µM (active) in [5] and 15.5 µM (active) in [1].

Consider `CC(C)(C)OC(=O)c1ncn2c1[C@@H]1CCCN1C(=O)c1c(Br)cccc1-2`, for which the Potency in [1] is 4.36 µM (active).

Regarding `CC1N=C(N)OC1c1ccccc1` (centres undefined), the Potency result in [1] is “inactive”.

For the molecule `CCCC(C)C1(CC)C(=O)N=C(S)NC1=O` (centres undefined), the Potency in [1] is 15.5 µM (active).

In the case of `O=c1n(Cl)c(=O)n(Cl)c(=O)n1Cl`, the Potency entry in test [1], in [6] and in test [9] was “inactive” in each case. The activity change, negative = inhibition in test [7] worked out at 1.05%.

With `CC1=C2[C@H]3OC(=O)[C@@H](C)[C@@H]3CC[C@@]2(C)C=CC1=O`, the Potency entry in [1], in test [3] and in test [6] was “inactive” throughout. In addition, the activity change, negative = inhibition in test [7] amounted to 2.07%.

In the case of `COP(=S)(OC)Oc1ccc(S(N)(=O)=O)cc1`, the Potency in [1] was 4.36 µM (active). Moreover, the Potency entry in [3], in test [6] and in test [9] was “inactive” throughout.

For the molecule `CCCCCCCCCCCCOS(=O)(=O)O`, the Potency result in test [1] and in test [3] was “inactive” in each case. In addition, the activity change, negative = inhibition in test [7] was -9.15%.

`CCCCCCCCC(=O)NCc1ccc(O)c(OC)c1`: the Potency in test [1] was 0.692 µM (active). The Potency entry in test [3], in test [6] and in test [9] was “inactive” in each case. Besides, the activity change, negative = inhibition in test [7] amounted to 4.35%.

`C[C@H](N)[C@H](O)c1ccc(O)c(O)c1`: the Potency entry in [1], in [6], in test [9] and in test [11] was “inactive” in each case. Further, the activity change, negative = inhibition in test [7] is -20.4%. Further, in [10], the molecule was called inactive.

For `O=C1CN2CCOC2(c2ccccc2Cl)c2cc(Cl)ccc2N1` (centres undefined), the Potency entry in test [1], in test [3] and in test [6] was “inactive” each time. Further, the activity change, negative = inhibition in test [7] is -6.92%.

`Cc1ccc(N=CN(C)C=Nc2ccc(C)cc2C)c(C)c1`: the Potency result in test [1], in test [3] and in test [6] was “inactive” each time. In addition, the activity change, negative = inhibition in test [7] is -12.8%.

`Nc1ccccc1C(=O)OCC(O)CO` (centres undefined): the Potency result in [1], in test [6] and in test [9] was “inactive” in each case. For the same molecule, the activity change, negative = inhibition in test [7] is -1.98%.

Turning to `CC[C@]1(O)CC[C@H]2[C@@H]3CCC4=CCCC[C@@H]4[C@H]3CC[C@@]21C`, the Potency result in test [1] and in [3] was “inactive” each time. For the same molecule, the Potency was 14.1 µM (active) in [8], 9.44 µM (active) in [6] and 7.5 µM (active) in test [9].

On to `CN(C)C(=O)Oc1cc(OC(=O)N(C)C)cc(C(O)CNC(C)(C)C)c1` (centres undefined), for which the Potency result in test [1], in test [3], in test [7] and in test [6] was “inactive” each time.

Turning to `O=C(N[C@H]1N=C(c2ccccc2F)c2cccc3c2N(CC3)C1=O)c1cc2ccccc2[nH]1`, the Potency in [1] was 6.92 µM (active). For the same molecule, the Potency entry in test [3] is “inactive”. For the same molecule, the activity change, negative = inhibition in test [7] was -28.2%.

As for `Cc1nnc2n1-c1sc(CCC(=O)N3CCOCC3)cc1C(c1ccccc1Cl)=NC2`, the Potency entry in test [1], in test [3], in [6] and in test [9] was “inactive” in each case.

`CC(C)C(Br)C(=O)NC(N)=O` (centres undefined): the Potency entry in [1], in test [3] and in [6] was “inactive” throughout. Further, the activity change, negative = inhibition in test [7] is 4.07%.

For the molecule `CCOC(=O)c1cncn1C(C)c1ccccc1` (centres undefined), the Potency in test [1] is 11 µM (active). The Potency entry in [3], in [7] and in test [6] was “inactive” each time.

Consider `CCC1(c2cccc(O)c2)CCCCN(C)C1` (centres undefined), for which the Potency entry in [1], in test [3], in [7] and in test [6] was “inactive” each time.

Regarding `O=C(CCCN1CCC(n2c(=O)[nH]c3ccccc32)CC1)c1ccc(F)cc1`, the Potency entry in test [1] and in test [7] was “inactive” each time.

As for `CC(C)(O)C(Cl)(Cl)Cl`, the Potency result in test [1], in test [3], in [7] and in test [6] was “inactive” throughout.

In the case of `COP(=O)(OC)OC=C(Cl)Cl`, the Potency result in test [1], in test [3] and in [6] was “inactive” each time. The activity change, negative = inhibition in [7] is -2.57%.

Regarding `NC(=O)CN1CCCC1=O`, the Potency result in test [1], in test [3], in test [7] and in test [6] was “inactive” throughout. Also, the molecule was classed as inactive in the test with Papain (Carica papaya).

As for `CCCC[N+]1(C)[C@@H]2CC(OC(=O)[C@H](CO)c3ccccc3)C[C@H]1[C@@H]1O[C@@H]12` (some centres undefined), the Potency result in test [1], in test [3], in test [6] and in [9] was “inactive” in each case. Moreover, in test [7], the activity change, negative = inhibition is -15.6%.
